Source: PubChem BioAssay (NCI)
The panel holds about 83,000 compounds, 20% with a hit somewhere; the sample as a whole holds those more often.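 Compound tested at a single concentration for 48 hours in 96-well plates; a percent growth value below 10 was scored as active.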 Active and inactive are the calls of the source.

test system: HL-60(TB) leukemia; experiment: NCI-60 one-dose screen, 48 h (100 = growth as untreated, 0 = no growth, -100 = all killed); settings: 10 µM unless noted

Row | SMILES | growth
1 | N#Cc1ccc(OC(=O)Nc2c(Cl)cc(Cl)cc2Cl)cc1 | 102% (inactive)
2 | Nc1n[nH]c2ccc([C@@H]3Nc4ccc5cn[nH]c5c4[C@H]4C5CCC(C5)[C@@H]34)cc12 (stereo not given in full) | -29.2% (active)
3 | C=C(C)[C@@H]1CC[C@]2(CN)CC[C@]3(C)[C@H](CC[C@@H]4[C@@]5(C)CCCNC(C)(C)[C@@H]5CC[C@]43C)[C@@H]12 | -52.8% (active)
4 | COc1ccc(C(=O)COc2cccc(/C=C3\CSc4ccc(C)cc4C3=O)c2)cc1 | 45.6% (inactive)
5 | COc1cc(Nc2ncnc(Nc3ccc4c(n3)NC(=O)C(C)(C)O4)n2)cc(OC)c1OC | 46.8% (inactive)
6 | CCCCCCn1c(-c2ccc(C(=O)O/N=C(\N)c3ccc4c(c3)OCO4)cc2)nc(-c2ccccc2)c1-c1ccccc1 | -51.1% (active)
7 | COc1ccc(CSc2nnc(SCC(=O)Nc3ccc(Cl)cc3)s2)cc1 | 56.9% (inactive)
8 | CC(=O)Nc1cc(F)cc(C(F)(F)F)c1Cl | 100% (inactive)
9 | Cc1nc2ccccc2c(/C=C/c2ccc(C(F)(F)F)cc2)c1C(=O)/C=C/c1ccccc1 | -19% (active)
10 | O=C(Cn1c[n+](CC(=O)c2ccc(-c3ccccc3)cc2)c2ccccc21)Nc1cccc2cccnc12 | -37.2% (active)
11 | Cc1cc2nc3c4cc([N+](=O)[O-])ccc4n(CCN(C)C)c3nc2cc1C | -4.06% (active)
12 | O=C(Nc1ccc(Cl)cc1F)c1cc(F)ccc1O | -43.8% (active)
13 | Cc1nc2ccccc2n1CC1NC(=O)NC1=O (stereo not given) | 95.1% (inactive)
14 | CCCCCCCCCCCC(=O)NCCC[N+](C)(C)CC(=O)[O-] | 101% (inactive)
15 | O=C(NCCNCCO)c1cc([N+](=O)[O-])cc([N+](=O)[O-])c1O | 102% (inactive)
16 | CCn1c(Sc2nnc(NC(=O)CSC(=S)N3CCCCC3)s2)nc2c1c(=O)n(C)c(=O)n2C | 95% (inactive)
17 | O=C1C(Cl)=C(Nc2ccc(S(=O)(=O)N3CCOCC3)cc2)C(=O)c2ccccc21 | -17.7% (active)
18 | NC(=O)SCC(=O)Nc1ccc(S(N)(=O)=O)cc1 | 103% (inactive)
19 | COc1ccc2c(c1)nc(N)c1c3cc(OC)c(OC)cc3cn21 | 23.1% (inactive)
20 | COc1ccc2c(c1)C(=O)c1c-2c(OCCN(C)C)nc2ccccc12 | 25.4% (inactive)

Row | SMILES | growth
21 | CC(=O)N(C)c1ccc([N+](=O)[O-])cc1 | 72.8% (inactive)
22 | COC(=O)c1ccc(CSc2nnc(-c3ccncc3)o2)cc1 | 95.5% (inactive)
23 | COc1ccc(-c2csc3c2-n2cccc2C3=O)cc1O | -18.3% (active)
24 | O=C(NN(C(=O)c1ccccc1)c1cccs1)c1ccccc1 | 101% (inactive)
25 | Fc1cc(Nc2ccc3c(OCCCN4CCOCC4)cccc3n2)ccc1Cl | 39.1% (inactive)
26 | CCN(CC)CCCOc1cccc2c1C(=O)c1cccc(OCCCN(CC)CC)c1C2=O | 30.3% (inactive)
27 | O=[N+]([O-])c1cccc(-c2nc(-c3ccc(Cl)cc3Cl)cn2-c2ccccc2)c1 | 35.3% (inactive)
28 | CSc1nn(-c2ccccc2)c2ncnc(Oc3ccccc3)c12 | 109% (inactive)
29 | Cn1c2c(c3ccc(Cl)c(Cl)c31)C(C#N)C1(CCNCC1)NC2=O (stereo not given) | 4.92% (active)
30 | Cc1cc(N2CCCCC2)nc(N(CCNc2ccnc3cc(Cl)ccc23)Cc2ccco2)n1 | -46.3% (active)
31 | O=C(N/N=C\c1ccccc1S(=O)(=O)O)N/N=C/c1ccccc1S(=O)(=O)O | 91.7% (inactive)
32 | CCOc1ccc(/C=C/C=N/NC(N)=S)cc1 | 42% (inactive)
33 | COc1cc(C2CC(c3ccccc3)=NN2C=O)ccc1Oc1nc2c(c(=O)n(C)c(=O)n2C)n1C (stereo not given) | 101% (inactive)
34 | C=C1C(=O)O[C@H]2[C@H]1CC/C(COC(=O)/C=C/C(=O)OC/C1=C/CC[C@@]3(C)O[C@H]3[C@H]3OC(=O)C(=C)[C@@H]3CC1)=C\CC[C@@]1(C)O[C@@H]21 | -23.6% (active)
35 | Cn1nc(N)c2cc([C@@H]3Nc4ccc5[nH]ncc5c4[C@H]4C5CCC(C5)[C@@H]34)ccc21 (stereo not given in full) | -16.6% (active)
36 | CC1O[C@@H](OC2[C@H](OC(=O)/C=C/c3ccc(O)c(O)c3)C(COC3O[C@H](C)C(O)C(O)[C@@H]3O)O[C@@H](OCCc3ccc(O)c(O)c3)[C@H]2O)[C@@H](O)C(O)[C@H]1O (stereo not given in full) | 103% (inactive)
37 | O=C1CCC(C(=O)NN(c2ccccc2)c2ccccc2)N1 (stereo not given) | -18.8% (active)
38 | O=C(C[C@@H](C(=O)NCc1cccc(C(F)(F)F)c1)N1C(=O)[C@@H](N2C(=O)OC[C@@H]2c2ccccc2)[C@H]1/C=C/c1ccccc1)NC1CCN(Cc2ccccc2)CC1 | 55.3% (inactive)
39 | COc1ccc(-c2nc3ccc(-c4nc5ccc(N6CCN(c7ccccc7)CC6)cc5[nH]4)cc3[nH]2)cc1OC | 16.1% (inactive)
40 | CCOC(=O)C1=C(C)N(C)C(=O)N(C)C1c1ccccc1 (stereo not given) | -4.05% (active)
